Reference: the supplement of paper PMC10981050
Where “and” joins values, the source holds several entries; their conditions need not be identical. Equal entries are not always repeated. Structures can show the parent of a compound that is named as a salt.

How the values were obtained:
Experiment in all cases: cell viability relative to vehicle control; higher = less cytotoxic
Conditions in all cases: 10 µM
K562 = test system: K562
Method in brief: (§1)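 CRISPR-edited mutant clones and isogenic wild-type clones from four leukaemia lines were screened against Selleck bioactive, kinase and epigenetic probe libraries, with identity-inconsistent compounds excluded. Each compound was acoustically dispensed at a single 10 µM dose into 384-well plates holding 2000 cells in 50 µL medium per well. After 48 h the supernatant was removed and CellTiter-Glo luminescence was read. Viability was expressed as percent of the on-plate vehicle control and analysed in Genedata Screener.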

MARIMO = test system: MARIMO
Method in brief: as §1

MOLM14 = test system: MOLM14
Method in brief: as §1

OCI-AML2 = test system: OCI-AML2
Method in brief: as §1

| Structure (SMILES) | cell viability (K562; SRSF2 genotype: SRSF2 P95H/wt) | cell viability (K562; SRSF2 genotype: SRSF2 wt/wt) [%] | cell viability (MARIMO; SRSF2 genotype: SRSF2 P95H/wt) [%] | cell viability (MARIMO; SRSF2 genotype: SRSF2 wt/wt) [%] | cell viability (MOLM14; SRSF2 genotype: SRSF2 P95H/wt) [%] | cell viability (MOLM14; SRSF2 genotype: SRSF2 wt/wt) [%] | cell viability (OCI-AML2; SRSF2 genotype: P95H/wt) [%] | cell viability (OCI-AML2; SRSF2 genotype: wt/wt) [%] |
| --- | --- | --- | --- | --- | --- | --- | --- | --- |
| O=C(Nc1cccc(C2=NCCN2)c1)Nc1cccc(C2=NCCN2)c1 [Imidocarb dipropionate] | 98.4% and 92.2% | 95.3 | 91.5 | 103 | 80.2 | 87.7 | 88.6 | 89.4 |
| Cn1cc(-c2cnn3c(N)c(Br)c([C@@H]4CCCNC4)nc23)cn1 | 42.2% and 58.8% | 25.3 | 50.4 | 61.6 | 12.8 | 7.07 | 9.84 | 11.1 |
| CCN(c1cc(-c2ccc(CN3CCOCC3)cc2)cc(C(=O)NCc2c(C)cc(C)[nH]c2=O)c1C)C1CCOCC1 [Tazemetostat (EPZ-6438)] | 92.9% and 95% | 94.2 | 93.3 | 102 | 89.5 | 93.3 | 105 | 99.6 |
| O=c1c(-c2ccc(O)cc2)coc2cc(O)cc(O)c12 [Genistein] | 97.4% and 105% | 105 | 92.6 | 87.8 | 79.4 | 88.7 | 81.8 | 87.4 |
| CN1CCCC(n2nc(Cc3ccc(Cl)cc3)c3ccccc3c2=O)CC1 (centres undefined) [Azelastine hydrochloride (Astelin)] | 87% and 91% | 92.6 | 88.1 | 90.3 | 78.9 | 88.6 | 75.9 | 72.6 |
| Cc1cc(C(C)(C)C)cc(C)c1CC1=NCCN1 [Xylometazoline HCl] | 92.4% and 97.6% | 99.5 | 95.4 | 105 | 102 | 103 | 93.4 | 99.7 |
| COc1ccccc1OCC(O)CO (centres undefined) [Guaifenesin (Guaiphenesin)] | 106% and 104% | 107 | 103 | 108 | 107 | 109 | 105 | 118 |
| NS(=O)(=O)c1ccc(NC(=S)N2CCN(CC=Cc3ccccc3)CC2)cc1 | 85.3% and 88.8% | 93.5 | 83.5 | 76.7 | 95.3 | 99.2 | 64.5 | 76.5 |
| CN1CCN(C(=O)c2cc3cc(Cl)ccc3[nH]2)CC1 | 99% and 97.5% | 98.6 | 100 | 98.7 | 92.6 | 99.3 | 109 | 96.6 |
| CCCCCCCCOC(=O)c1cc(O)c(O)c(O)c1 [Octyl gallate] | 47.3% and 44.6% | 58.7 | 32.3 | 51 | 48.4 | 28.9 | 52.9 | 56.1 |
| O=C(N[C@@H](c1ccccc1)[C@@H](O)C(=O)O)c1ccccc1 [N-Benzoyl-(2R,3S)-3-phenylisoserine] | 108% and 99.9% | 103 | 100 | 98.4 | 103 | 102 | 101 | 104 |
| COC(=O)c1ccc2c(C(=Nc3ccc(N(C)C(=O)CN4CCN(C)CC4)cc3)c3ccccc3)c(O)[nH]c2c1 [Nintedanib (BIBF 1120)] | 1.02% and 0.94% | 2.25 | 39 | 34.4 | 2.6 | 4.94 | 0.94 | 5.1 |
| CCc1nc(C(N)=O)c(Nc2ccc(N3CCC(N4CCN(C)CC4)CC3)c(OC)c2)nc1NC1CCOCC1 [Gilteritinib (ASP2215)] | 89% and 85.7% | 91.4 | 40.9 | 40.6 | 4.58 | 8.89 | 14.3 | 21.3 |
| COc1ccc(S(=O)(=O)N(C(C)=O)c2ccccc2/C=C/c2cc[n+]([O-])cc2)cc1 | 19.2% and 41.4% | 38.4 | 6.78 | 8.02 | 15.9 | 3.3 | 6.25 | 9.13 |
| CC(C)(Oc1ccc(Cl)cc1)C(=O)OCCOC(=O)c1cccnc1 [Etofibrate] | 96% and 91.7% | 95.4 | 93.2 | 100 | 94.7 | 101 | 83.5 | 77.5 |
| CC[C@H](c1ccc(O)cc1)[C@@H](CC)c1ccc(O)cc1 [Hexestrol (Bibenzyl)] | 96.8% and 102% | 96.9 | 94.6 | 101 | 99.7 | 103 | 100 | 91.9 |
| Cc1cc(CS(=O)(=O)c2ccccc2)cc(OCc2ccc(CN3CCC[C@@H]3CO)cc2)c1 | 98.9% and 101% | 95.6 | 98.9 | 103 | 96.5 | 104 | 98.7 | 92.6 |
| Cc1cncc(CN2CCC(=C3c4ccc(Cl)cc4CCc4cccnc43)CC2)c1 [Rupatadine Fumarate] | 77% and 89.3% | 76.5 | 62.6 | 54.1 | 61.4 | 64.4 | 38.6 | 46 |
| COc1cc(O)c(C(=O)Nc2nc(C(=O)NCCN(C(C)C)C(C)C)cs2)cc1OC [Acotiamide] | 101% and 97.3% | 107 | 98 | 108 | 97.5 | 106 | 94.1 | 101 |

| Structure (SMILES) | cell viability (K562; SRSF2 genotype: SRSF2 P95H/wt) | cell viability (K562; SRSF2 genotype: SRSF2 wt/wt) [%] | cell viability (MARIMO; SRSF2 genotype: SRSF2 P95H/wt) [%] | cell viability (MARIMO; SRSF2 genotype: SRSF2 wt/wt) [%] | cell viability (MOLM14; SRSF2 genotype: SRSF2 P95H/wt) [%] | cell viability (MOLM14; SRSF2 genotype: SRSF2 wt/wt) [%] | cell viability (OCI-AML2; SRSF2 genotype: P95H/wt) [%] | cell viability (OCI-AML2; SRSF2 genotype: wt/wt) [%] |
| --- | --- | --- | --- | --- | --- | --- | --- | --- |
| O=c1[nH]c(=O)n([C@H]2C[C@H](O)[C@@H](CO)O2)cc1Br [Bromodeoxyuridine (BrdU)] | 90.5% and 102% | 96.1 | 91.2 | 88 | 80.8 | 79.1 | 90.5 | 99.9 |
| O=C(O)c1cccnc1 [Niacin (Nicotinic acid)] | 108% and 98.1% | 109 | 99.3 | 111 | 103 | 101 | 74 | 78.7 |
| CCO[C@@H]1OC(=O)C[C@@H]1NC(=O)[C@@H]1CCCN1C(=O)[C@@H](NC(=O)c1ccc(N)c(Cl)c1)C(C)(C)C [Belnacasan (VX-765)] | 99.5% and 102% | 94 | 95.2 | 104 | 97.7 | 98.1 | 103 | 104 |
| Cc1cc(Nc2ncnc3ccc(-c4ccc(CNCCS(C)(=O)=O)o4)cc23)ccc1Oc1ccn2ncnc2c1 [HER2 Inhibitor 1] | 96.3% and 102% | 105 | 107 | 108 | 93 | 101 | 95.7 | 89.6 |
| CS(=O)(=O)N1CCc2c(-c3cnc(N)nc3)nc(N3CCOCC3)nc21 | 56.4% and 67% | 66.8 | 53.6 | 42.5 | 34.2 | 35.9 | 17.8 | 25.3 |
| Cc1ccc(S(=O)(=O)OCC(=O)Nc2ccc(C(=O)O)c(O)c2)cc1 | 95.9% and 95.6% | 97.9 | 95.7 | 102 | 99.7 | 101 | 94.2 | 101 |
| C[C@@]12C[C@H](c3ccoc3)O[C@@]13C[C@H](OC3=O)[C@H]1[C@H]2C[C@@H]2C[C@H]1C(=O)O2 [Diosbulbin B] | 103% and 104% | 102 | 105 | 108 | 108 | 110 | 102 | 101 |
| CCCCOc1ccc(C(=O)CCN2CCCCC2)cc1 [Dyclonine hydrochloride] | 80.7% and 80.8% | 80.6 | 77.8 | 68.7 | 49.2 | 76.4 | 64.5 | 64.2 |
| Cc1cc(Nc2ncnc3ccc(NC4=NC(C)(C)CO4)cc23)ccc1Oc1ccn2ncnc2c1 | 87.4% and 89.8% | 91.5 | 82.5 | 102 | 88.2 | 97.2 | 64.9 | 73.7 |
| CCOc1nc2cccc(C(=O)OC(C)OC(=O)OC3CCCCC3)c2n1Cc1ccc(-c2ccccc2-c2nn[nH]n2)cc1 (centres undefined) [Candesartan cilexetil (Atacand)] | 95.6% and 97.9% | 75.5 | 98.8 | 106 | 62.2 | 87.1 | 90 | 72.1 |
| CCOC(=O)c1[nH]c2cc(Cl)ccc2c1C(C(=O)NC(C)(C)C)N(C=O)Cc1ccc(Cl)cc1 (centres undefined) | 78.9% and 75.1% | 75.3 | 68.1 | 74.4 | 44.1 | 57.5 | 77.3 | 64.2 |
| O=c1cc(-c2ccccc2)oc2c1ccc1ccccc12 [alpha-Naphthoflavone] | 94.2% and 87.3% | 95.9 | 90.5 | 96.5 | 117 | 109 | 86.5 | 99.7 |
| Cc1ccc(NC(=O)c2ccc(CN3CCN(C)CC3)cc2)cc1Nc1nc(-c2cccnc2)cs1 [Masitinib (AB1010)] | 6.35% and 18.8% | 12.1 | 72.5 | 59.7 | 70.3 | 67.8 | 52 | 52.1 |
| CCCc1cc(-c2nc(-c3ccc(C)cc3)cs2)ccn1 [Fatostatin] | 22.9% and 30.5% | 39 | 46.2 | 36 | 51.6 | 35.5 | 34.2 | 35.4 |
| OC[C@H]1O[C@@](CO)(OC[C@@]2(OC[C@@]3(OC[C@@]4(O[C@H]5O[C@H](CO)[C@@H](O)[C@H](O)[C@H]5O)O[C@H](CO)[C@@H](O)[C@@H]4O)O[C@H](CO)[C@@H](O)[C@@H]3O)O[C@H](CO)[C@@H](O)[C@@H]2O)[C@@H](O)[C@@H]1O [1F-Fructofuranosylnystose] | 110% and 109% | 104 | 109 | 103 | 103 | 107 | 101 | 108 |
| Nc1ccc(C(=O)NCC(=O)O)cc1 [4-Aminohippuric Acid] | 97.6% and 98.4% | 98.2 | 92.9 | 102 | 95.7 | 97.4 | 92.8 | 103 |
| CCOC(=O)C1=C(N)Oc2ccc(Br)cc2C1C(C#N)C(=O)OCC (centres undefined) | 84.9% and 89.9% | 86.5 | 65.6 | 56 | 48.6 | 74.9 | 67.4 | 66 |
| CC1=C(CSC(=S)N2CCCCC2)C(=O)c2ccccc2C1=O [PKM2 inhibitor(compound 3k)] | 3.74% and 0.42% | 8.02 | 0.75 | 0.85 | 0.19 | 0.21 | 0.2 | 1.51 |
| Oc1cc2c(cc1O)[C@@H]1c3ccc(O)c(O)c3OC[C@]1(O)C2 [Hematoxylin (Hydroxybrazilin)] | 97% and 94.6% | 94.1 | 95.7 | 98.5 | 99.8 | 99.7 | 101 | 98.4 |
